Results as given in PubChem BioAssay (NCATS).
Inconclusive results are not listed. Where a call stands in place of a potency, no number is given. Activity calls are given as the source filed them. Calls come from the whole dose curve; as a rule, active = well fitted inhibition curve with a large enough effect; inconclusive = small, poorly fitted or top-dose-only effect; inactive = flat fitted curve, though single readings scatter.

How the values were obtained:
Test in all cases: qHTS profiling for inhibitors of Plasmodium falciparum proliferation (AID 504749); note: nearly all actives have a fitted effect of over 60% in size
Settings in all cases: P. falciparum in erythrocytes, SYBR Green DNA, 72 h; series mostly up to 28.7 µM
CP297 = tested on: CP297
Summary of the method: (§1)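 Each compound contacts P. falciparum-infected red blood cells for 72 h at 37 C; lysis buffer (Tris, EDTA, saponin, Triton X, SYBR Green I) is added and fluorescence measured next morning; values normalized to controls.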

CP305 = tested on: CP305
Summary of the method: as §1

CP315 = tested on: CP315
Summary of the method: as §1

CP325 = tested on: CP325
Summary of the method: as §1

CP329 = tested on: CP329
Summary of the method: as §1

CP335 = tested on: CP335
Summary of the method: as §1

DFO2036 = tested on: DFO2036
Summary of the method: as §1

DIV14 = tested on: DIV14
Summary of the method: as §1

DIV17 = tested on: DIV17
Summary of the method: as §1

DIV30 = tested on: DIV30
Summary of the method: as §1

Dd2 = tested on: Dd2
Summary of the method: as §1

ECU = tested on: ECU
Summary of the method: as §1

FAB9 = tested on: FAB9
Summary of the method: as §1

GB4 = tested on: GB4
Summary of the method: as §1

HB3 = tested on: HB3
Summary of the method: as §1

ICS = tested on: ICS
Summary of the method: as §1

JCK = tested on: JCK
Summary of the method: as §1

N140 = tested on: N140
Summary of the method: as §1

P93_24 = tested on: P93_24
Summary of the method: as §1

P94_40 = tested on: P94_40
Summary of the method: as §1
Potency is the fitted concentration of half-maximal effect.

Row | Structure (SMILES) | Potency (CP297) | Potency (CP305) | Potency (CP315) | Potency (CP325) | Potency (CP329) | Potency (CP335) | Potency (DFO2036) | Potency (DIV14) | Potency (DIV17) | Potency (DIV30) | Potency (Dd2) | Potency (ECU) | Potency (FAB9) | Potency (GB4) | Potency (HB3) | Potency (ICS) | Potency (JCK) | Potency (N140) | Potency (P93_24) | Potency (P94_40)
1 | O=c1n(Cl)c(=O)n(Cl)c(=O)n1Cl | inactive | inactive | inactive | inactive | inactive | inactive | inactive | inactive | inactive | inactive | inactive | inactive | inactive | inactive | inactive | inactive | inactive | inactive | inactive | inactive
2 | Cc1ccc(N=CN(C)C=Nc2ccc(C)cc2C)c(C)c1 | inactive | inactive | inactive | inactive | inactive | inactive | inactive | inactive | inactive | inactive | inactive | inactive | inactive | inactive | inactive | inactive | inactive | inactive | inactive | inactive
3 | COC(=O)C1=CCCN(C)C1 | inactive | inactive | inactive | inactive | inactive | inactive | inactive | inactive | inactive | inactive | inactive | inactive | inactive | inactive | inactive | inactive | inactive | inactive | inactive | inactive
4 | CCOC(=O)NC(O)C(Cl)(Cl)Cl (stereo unspecified) | inactive | inactive | inactive | inactive | inactive | inactive | inactive | inactive | inactive | inactive | inactive | inactive | inactive | inactive | inactive | inactive | inactive | inactive | inactive | inactive
5 | CN(C)C(=S)SSC(=S)N(C)C | 4.26 µM (active) | 2.39 µM (active) | 4.78 µM (active) | 2.39 µM (active) | 3.79 µM (active) | 1.51 µM (active) | 2.82 µM (active) | 1.9 µM (active) | 1.51 µM (active) | 1.69 µM (active) | 1 µM (active) | 6.31 µM (active) | 6.31 µM (active) | 2.13 µM (active) | 1.26 µM (active) | 0.891 µM (active) | 8.91 µM (active) | 1.78 µM (active) | 2.51 µM (active) | 2 µM (active)
6 | CCS(=O)(=O)C(C)(C)S(=O)(=O)CC | inactive | inactive | inactive | inactive | inactive | inactive | inactive | inactive | inactive | inactive | inactive | inactive | inactive | inactive | inactive | inactive | inactive | inactive | inactive | inactive
7 | NC(=O)OCCCc1ccccc1 | inactive | inactive | inactive | inactive | inactive | inactive | inactive | inactive | inactive | inactive | inactive | inactive | inactive | inactive | inactive | inactive | inactive | inactive | inactive | inactive
8 | CCC1(CC)C(=O)NC(=O)NC1=O | inactive | inactive | inactive | inactive | inactive | inactive | inactive | inactive | inactive | inactive | inactive | inactive | inactive | inactive | inactive | inactive | inactive | inactive | inactive | inactive
9 | COP(=O)(OC)OC=C(Cl)Cl | inactive | inactive | inactive | inactive | inactive | inactive | inactive | inactive | inactive | inactive | inactive | inactive | inactive | inactive | inactive | – | inactive | inactive | inactive | inactive
10 | Cc1ncc2n1-c1ccc(Cl)cc1C(c1ccccc1F)=NC2 | inactive | inactive | inactive | inactive | inactive | inactive | inactive | inactive | inactive | inactive | inactive | inactive | inactive | inactive | inactive | inactive | inactive | inactive | inactive | inactive
11 | COP(=O)(OC)C(O)C(Cl)(Cl)Cl (stereo unspecified) | inactive | inactive | inactive | inactive | inactive | inactive | inactive | inactive | inactive | inactive | inactive | – | inactive | – | inactive | – | inactive | inactive | inactive | inactive
12 | C[N+](C)(C)CCOC(=O)C(O)(c1ccccc1)c1ccccc1 | inactive | inactive | inactive | inactive | inactive | inactive | inactive | inactive | inactive | inactive | inactive | inactive | inactive | inactive | inactive | inactive | inactive | inactive | inactive | inactive
